12-LOX inh: blocks human arachidonate 12S-lipoxygenase | purified 12hLO, xylenol orange hydroperoxide absorbance | Potency, µM (titrated, usually from 108 µM), most hits filed as inhibitors | 580,000 tested, 1.1% active | AID 1671190
Target sequence (P18054 whole entry, looked up): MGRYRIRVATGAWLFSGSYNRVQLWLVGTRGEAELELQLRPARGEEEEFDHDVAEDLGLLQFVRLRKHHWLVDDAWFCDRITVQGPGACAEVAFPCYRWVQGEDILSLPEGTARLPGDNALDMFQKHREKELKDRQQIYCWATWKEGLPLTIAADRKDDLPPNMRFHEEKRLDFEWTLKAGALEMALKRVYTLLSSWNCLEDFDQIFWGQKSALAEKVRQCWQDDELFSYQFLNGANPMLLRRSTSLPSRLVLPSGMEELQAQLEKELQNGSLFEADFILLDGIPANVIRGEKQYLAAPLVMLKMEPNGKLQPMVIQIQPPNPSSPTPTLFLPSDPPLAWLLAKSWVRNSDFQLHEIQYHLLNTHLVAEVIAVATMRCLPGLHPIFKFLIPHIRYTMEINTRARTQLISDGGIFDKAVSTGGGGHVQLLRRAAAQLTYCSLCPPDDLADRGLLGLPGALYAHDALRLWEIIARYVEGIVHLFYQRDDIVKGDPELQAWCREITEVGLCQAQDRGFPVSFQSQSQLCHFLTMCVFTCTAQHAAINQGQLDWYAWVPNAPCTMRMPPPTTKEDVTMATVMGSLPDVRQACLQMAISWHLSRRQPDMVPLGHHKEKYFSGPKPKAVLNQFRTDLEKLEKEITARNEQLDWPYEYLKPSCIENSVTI
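Purified human 12hLO at 150 nM in 25 mM Hepes, 0.01% Triton X-100, pH 7.0, preincubated 15 min at room temperature with compound. Reaction started with 40 uM arachidonic acid, 30 min at room temperature. Hydroperoxide measured by Fe-xylenol orange, 573/405 nm absorbance ratio.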
IL1B secr inh: blocks inflammasome-driven IL-1 beta release | THP-1 LPS/ATP IL-1B secretion, AlphaLISA, 16 h; active compounds read low | activity change, % at 57.5 µM | 360,000 tested, 4.7% active | AID 743279; in the data active means activity change below about -50%; inconclusive means mostly about -30% to -49%
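Secreted IL-1B measured by AlphaLISA bead assay after 16 h compound exposure of THP-1 cells; compounds (final up to 57.5 uM) added 1 h before LPS (250 ng/mL) and ATP (1.25 mM) stimulation; lower signal means less secretion.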
HT1080-NT tox: kills 2HG-producing HT-1080-NT fibrosarcoma cells; HT-1080-NT fibrosarcoma viability, CellTiter-Glo ATP luminescence, 48 h; Potency, µM (titrated, usually from 46.1 µM), usual class: cytotoxic; 360,000 tested, 1.6% active; AID 686970;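 further: NT is the 2HG producing partner of a matched IDH1 knockdown line; nearly all actives have a fitted effect of over 55% in size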
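Luminescent CellTiter-Glo readout after 48 hours of compound exposure at 37 degrees C defined viability of HT-1080-NT cells. Activity was normalized to DMSO wells and cell-free media wells; concentration-response curves were fitted and assigned curve classes.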
HT1080 IDH1KD tx: kills HT-1080 cells with IDH1 knockdown; HT-1080 IDH1 knockdown viability, ATP luminescence, 48 h; Potency, µM (top dose mostly 46.1 µM), hits mostly cytotoxic; 360,000 tested, 2% active
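After a 2 h attachment period, IDH1KD HT-1080 cells took pin-transferred compound for 48 h at 37 °C; ATP-based luminescence after 10 min room-temperature reagent incubation reported viability.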
DT40 TDP1 no CPT: qHTS for Inhibitors of human tyrosyl-DNA phosphodiesterase 1 (TDP1): qHTS in cells in absence of CPT | DT40 Tdp1-/- hTDP1 cells, no CPT, ATP luminescence, 48 h | Potency, µM (series often up to 46.2 µM), actives largely listed as inhibitors | 420,000 tested, 15% active | AID 686978, 2013; further: nearly all actives have a fitted effect of over 55% in size
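Luminescent ATP content (CellTiter-Glo) served as the growth readout. Knockout chicken DT40 cells expressing human TDP1 were exposed to compounds without camptothecin for a minimum 48 hr at 37 °C.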
DT40 TDP1 CPT: DT40-hTDP1 cell growth loss with CPT. chicken DT40 Tdp1-/-;hTDP1 cells + 20 nM CPT, ATP luminescence, 48 h. Potency, µM (titrated, usually from 46.2 µM), hits mostly inhibitors. AID 686979. 420,000 tested, 12% active; further: nearly all actives have a fitted effect of over 55% in size
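Chicken DT40 Tdp1-/- cells stably complemented with human TDP1 were seeded at 400 cells/well in medium containing 20 nM camptothecin, exposed to pin-transferred compounds, and grown at 37 °C for at least 48 hr. Viability was read as ATP luminescence.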
Numbers stand for hits; . = inactive; ? = inconclusive; / = not tested or not shown; ! = not active in a repeat; [ ] = remark or other dose. This excerpt belongs to a sample that is enriched for hits. Unless noted, the call rests on the fitted dose curve; in most records, active means well fitted curve in the direction sought with a large enough effect; inconclusive means small, poorly fitted or top-dose-only effect, or another doubt; inactive means no such curve, though single readings can be large; an effect the other way counts as inactive or inconclusive.

SMILES	12-LOX inh	IL1B secr inh	HT1080-NT tox	HT1080 IDH1KD tx	DT40 TDP1 no CPT	DT40 TDP1 CPT
CCc1cccc(NC(=O)CSc2ncc3c(n2)-c2ccccc2N(CC)S3(=O)=O)c1	.	/	/	/	.	.
O=C1NC(=O)C(c2ccccc2[N+](=O)[O-])=C1Nc1ccc(O)c(Cl)c1	?	.	.	.	27µM!	7.3µM!
CCN(CC)C(=O)c1oc2ccc(S(=O)(=O)N3CC(C)CC(C)C3)cc2c1C (configuration not stated)	.	.	?	?	9.2µM	4.1µM
COc1ccc(NC(=O)C2Cc3c(-c4cccc(C(C)=O)c4)ccnc3O2)cn1 (configuration not stated)	.	.	?	3.3µM	2.9µM	2.6µM
CS(=O)(=O)c1ccc(-c2cnc([C@@H]3COCCN3Cc3ccccc3)[nH]2)cc1	.	/	/	/	/	/
CS(=O)(=O)N1CCCN(C2CCOCC2)CCNC(=O)CC1c1ccccc1 (configuration not stated)	.	/	/	/	/	/
Cc1ncoc1C(=O)N1CCc2c([nH]c3ccccc23)C1c1ccccc1F (configuration not stated)	.	.	?	.	.	.
COC(=O)[C@]1(Cc2ccccc2)N[C@H](c2ccc(-c3ccc(F)cc3)cc2)[C@@H]2C(=O)N(C)C(=O)[C@@H]21	.	?	.	.	16.4µM	18.4µM
Cn1c(=O)c2c(ncn2CCOc2cccc(Br)c2)n(C)c1=O	.	.	?	.	9.2µM	8.2µM
Cc1ccc(CSC2=Nc3ccccc3C3=NC(CCC(=O)NC4CCCCC4)C(=O)N23)cc1 (configuration not stated)	?	/	/	/	?	23µM
O=C(C1CCN(Cc2ccc(Cl)cc2)CC1)N1CCN(C(c2ccccc2)c2ccccc2)CC1	?	-53	?	?	12µM	?
CCN1c2cc(C(=O)Nc3ccc(N4CCOCC4)cc3)ccc2C(=O)N2CCCCC21 (configuration not stated)	.	/	/	/	/	/
CCC1CCc2sc(C(=O)NC3CCN(Cc4ccccc4)CC3)cc2C1 (configuration not stated)	?	-74	.	.	13µM	21µM
O=C(CN1CCN(Cc2ccccc2Cl)CC1)N=Nc1c(O)[nH]c2ccccc12	.	.	.	.	?	?
C[C@@H]1C[C@H]2[C@@H]3CCC4=CC(=O)C=C[C@]4(C)[C@@]3(F)[C@@H](O)C[C@]2(C)[C@@]1(O)C(=O)COP(=O)(O)O	.	.	.	.	.	.
CCN(CCO)c1ncnc2onc(-c3ccc(F)cc3)c12	.	.	.	.	.	.
COc1ccc(Cl)cc1NC(=O)c1nn(-c2ccc(C)cc2)c(=O)n(C)c1=O	.	/	/	/	.	16µM
Cn1nc(C(F)(F)F)c(-c2ccc(Br)cc2)c1NC(=O)c1ccco1	.	.	?	.	?	?
CCC(=O)N(CCC(c1ccc(C)cc1)c1ccco1)Cc1ccco1 (configuration not stated)	?	.	.	.	23µM	?
COc1cc(CNC(=O)c2ccc3c(c2)N(C(=O)c2ccc(F)cc2)CC3)cc(OC)c1	.	/	/	/	/	/
Cc1c(O)ccc2c(CN3CCN(c4ccccc4F)CC3)cc(=O)oc12	.	/	/	/	/	/
Cc1c(O)cc2c(c1O)C(=O)CC(c1ccccc1)O2 (configuration not stated)	?	.	?	23.1µM	5.8µM	5.8µM
O=C(COC(=O)/C=C/c1ccc(F)cc1)NCC1CCCO1 (configuration not stated)	.	.	.[9.24 µM]	.	.	?
Cc1ccc(OCC(=O)N2CCN(c3nnc(-c4ccccc4)c4ccccc34)CC2)cc1	.	-73	?	?	?	?
O=C(CSc1nnc2ccccn12)Nc1cccc(S(=O)(=O)N2CCCC2)c1	.	/	/	/	/	/
SMILES	12-LOX inh	IL1B secr inh	HT1080-NT tox	HT1080 IDH1KD tx	DT40 TDP1 no CPT	DT40 TDP1 CPT
NS(=O)(=O)c1ccc(F)c(C(=O)NC2CCc3[nH]ncc3C2)c1 (configuration not stated)	.	/	/	/	/	/
CCOC(=O)C1=C(CN2CCN(c3ccc(OC)cc3)CC2)NC(=O)NC1c1ccc(Cl)cc1 (configuration not stated)	?	/	/	/	15µM	21µM
COc1ccc(S(=O)(=O)Nc2ccc(S(=O)(=O)NCC3CCCO3)cc2)cc1 (configuration not stated)	.	.	.	.	.	.
COc1ccc(CN2C(=O)CO[C@H](c3ccc(NC(=O)COc4ccccc4)cc3)[C@H]2CO)cc1	.	/	/	/	/	/
COc1ccc(-c2nc3ccccc3o2)cc1NC(=O)c1ccc2c(c1)OCO2	.	/	/	/	/	/
O=C1OC(c2ccco2)=N/C1=C\c1ccc(-c2cccc(C(F)(F)F)c2)o1	?	.	.	.	23µM	?
S=C(NNc1cccc(Cl)c1)NC1CCCCC1	?	-108	?	15µM	?	?
CCn1cc(CN2CCCC(c3nc4c(C)cccc4[nH]3)C2)cc1C#N (configuration not stated)	.	/	/	/	/	/
O=C(Nc1ccc(Cl)c(Cl)c1)N1CCC(c2ccccc2)C1 (configuration not stated)	.	/	/	/	21µM	?
COC(=O)c1ccccc1NC(=O)NCc1ccc2c(c1)CCN2C(=O)c1ccccc1	.	/	/	/	16.4µM	23.1µM
O=C(Nc1ccc(F)c(Cl)c1)C1Cc2c(-c3ccco3)ccnc2O1 (configuration not stated)	?	.	.	.	15µM	23µM
CCc1ccc(S(=O)(=O)c2cn(Cc3ccccc3)c3cc(N4CCCC4)c(F)cc3c2=O)cc1	.	/	/	/	?	?
Cc1ccc(NC(=O)CCC(=O)NNC(=O)NC2CCCCC2)c(C)c1	.	.	.	.	.	.
CC(NC(=O)c1ccc2c(c1)NC(=O)CS2)c1ccc2c(c1)OCO2 (configuration not stated)	14µM	/	/	/	/	/
Cc1cccc(OCC(=O)Nc2ccc(NC(=O)c3ccccc3)cc2)c1	.	.	.	.	.	.
CCCCNc1nc2sc3c(c2c(=O)n1-c1cccc(Cl)c1)CCN(C)C3	.	.	.	.	16µM	21µM
